Source: PubChem BioAssay
MITF act = MITF TRPM1 promoter activation in melanoma cells. SK-MEL-5 TRPM1-promoter luciferase, 24 h; % of positive control, neutral wells = 0. activation, % at 12.5 µM. 300,000 tested, 0.75% active. AID 588334;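 active means mean activation of at least 80% with every replicate also reaching 80%; inconclusive means mean reaches 80% but some replicate falls short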
esBAF inh = SWI/SNF esBAF complex inhibition; 350,000 tested, 2% active; reporter increase, % at 12.5 µM; mouse ES cells, Bmi1-luciferase knock-in reporter, 24 h; 100% = twice the neutral-well signal; AID 602393; in the data active means activation above about 40%; inconclusive means no clear call, values can overlap the other calls;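 further: a rise in the Bmi1 reporter signal indicates esBAF inhibition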
Wnt bcat act = activates Wnt/beta-catenin signaling in a reporter cell assay; activator, plate reader; 300,000 tested, 1.2% active; activation, % at 9.35 µM; in the data active means activation above about 30%, passing the limit was not always enough; inconclusive means no clear call, values can overlap the other calls
HSF1 inhib = HSF1 inhibition | activity change, negative = inhibition, % at 7.5 µM (by protocol) | AID 2098 | NIH3T3-HGL HSE-luciferase, MG132-induced, luminescence 8 h; hits give low values | 300,000 tested, 0.77% active;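 active means more than half of replicate wells show activity change below -50%, luminescence cut by over half; inconclusive means some wells, but at most half, below -50%; inactive means no replicate well below -50%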;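 further: luciferase reports HSF-1 transcriptional activity via heat shock element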
SMARCA2 act = activators of SMARCA2 function; MG213 cells, MMTV-luciferase reporter, dexamethasone, overnight; activation, % at 9.1 µM; 370,000 tested, 1% active; AID 652017; in the data active means activation above about 7.8%
HSF1 activator = increases HSF-1 driven luciferase reporter signal; activation, % at 9 µM; AID 504408; NIH3T3-HGL HSF-1 luciferase reporter, MG132, 8 h; 100% = twice DMSO control signal; 300,000 tested, 1.7% active;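 active means mean replicate activation of at least 50% with a set share of replicates each reaching 50%; inconclusive means only one of those two conditions met; inactive means mean below 50% and too few replicates reaching it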
Ring1 derepress = esBAF inhibition confirmed by Ring1 de-repression | shares compounds with esBAF inh | mouse ESC E14, Ring1 mRNA RT-qPCR fold change | fold change at 33 µM | 550 tested, under 10 active | AID 743176;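 active means Ring1 gene expression raised more than 2-fold over untreated cells in both replicates at either tested dose; inconclusive means only one replicate above 2-fold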;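 further: Ring1 transcript normalised to actin housekeeping signal by TaqMan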
esBAF Fgf4 qPCR = confirmation of esBAF inhibitors: Fgf4 repression in mouse ESCs; shares compounds with esBAF inh; mouse ESC E14, Fgf4 mRNA qPCR fold change; hits give low values; Fgf4 expression fold change at 33 µM; 550 tested, 4% active;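 active means Fgf4 expression under 0.8 fold of control in both repeat measurements at one or both tested doses; inconclusive means under 0.8 fold in just a single repeat measurement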;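 further: Fgf4 transcript normalised to actin in duplex TaqMan qPCR; cells exposed to compound for 24 h before lysis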
Bmi1 derepress = confirmation of esBAF inhibitors: Bmi1 de-repression in mouse ESCs | shares compounds with esBAF inh | mouse ESE14 ES cells, Bmi1 mRNA qPCR fold; hits give high values | fold change at 33 µM | 550 tested, under 10 active | AID 743180;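 active means Bmi1 expression fold change above 6 at either tested concentration, seen in replicate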;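 further: higher fold means more Bmi1 de-repression and stronger esBAF inhibition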
A549 cytotox = cytotoxicity in A549 cells | shares compounds with esBAF inh | AID 743188 | plate reader | cell viability change % (negative = cytotoxic), % at 25 µM, hits read low | 550 tested, under 10 active; call rule not given here
HepG2 cytotox SP = cytotoxicity in HepG2 cells. shares compounds with esBAF inh. plate reader; hits give low values. activity change, negative = inhibition, % at 25 µM. AID 743189. 550 tested, 4% active; in the data active means activity change below about -50%
HEK293 tox SP = kills or reduces viability of HEK293 cells; 550 tested, 3% active; shares compounds with esBAF inh; activity change, negative = inhibition, % at 25 µM, hits read low; HEK293 cytotoxicity, plate reader; in the data active means activity change below about -38%, passing the limit was not always enough
Hits are given with their value; i = inactive; ? = inconclusive; nt = no result given. A selection: hits, their analogues and other compounds. The true share with any hit is near 4.3%.

SMILES | MITF act | esBAF inh | Wnt bcat act | HSF1 inhib | SMARCA2 act | HSF1 activator | Ring1 derepress | esBAF Fgf4 qPCR | Bmi1 derepress | A549 cytotox | HepG2 cytotox SP | HEK293 tox SP
Cc1ccc(NC(=O)C(=O)Nc2ccc(C)cn2)nc1 | i | 57 | i | i | i | i | i | i | i | i | i | i
CO[C@@H]1CN(C)C(=O)c2cc(NC(=O)Nc3ccccc3)ccc2OC[C@@H](C)N(C(=O)CC2CC2)C[C@H]1C | nt | i | nt | nt | nt | nt | nt | nt | nt | nt | nt | nt
Cn1cncc1C#Cc1ccc2cc(C(C)(C)O)oc(=O)c2c1 | i | i | i | nt | i | nt | nt | nt | nt | nt | nt | nt
CCn1c(COc2ccc(OC)cc2)nc2ccccc21 | i | 61 | 43 | i | i | i | i | i | i | i | i | i
CCc1sc(C(=O)Nc2ccc3nc(C)sc3c2)cc1C | 90 | 80 | i | nt | i | nt | i | 0.61 | i | i | i | i
Cc1noc(C)c1S(=O)(=O)N(C)C[C@H]1Oc2c(NC(=O)C3CC3)cccc2C(=O)N([C@H](C)CO)C[C@H]1C | nt | i | nt | nt | nt | nt | nt | nt | nt | nt | nt | nt
CCn1cnc2cc(NCc3ccccc3Cl)ccc21 | 87 | 77 | i | i | i | i | i | i | i | i | i | i
CN(C)c1ccc(-c2csc(C(O)c3ccccc3)n2)cc1 (stereo unspecified) | nt | 61 | i | nt | i | nt | i | ? | i | i | i | i
Cc1nc(-c2ccccc2)nc2[nH]ccc(=O)c12 | nt | 64 | i | i | i | i | 2.2 | ? | i | i | i | i
CNC(=O)c1ccc2snnc2c1 | nt | i | i | i | i | i | nt | nt | nt | nt | nt | nt
Cc1cccc(NC(=O)CCC2CCN(C(=O)C3CC=CCC3)CC2)c1 (stereo unspecified) | i | i | i | i | i | i | nt | nt | nt | nt | nt | nt
COc1ccc(-c2cc(C(=O)Nc3ccc(C(N)=O)cc3)c3ccccc3n2)cc1 | nt | 57 | i | i | i | i | i | ? | i | i | i | i
O=C(CC(=O)c1ccccc1)Nc1ccccc1 | nt | 76 | 34 | i | i | i | i | i | i | i | i | i
O=C(C[C@H]1C[C@@H]2c3cc(NC(=O)Nc4ccccc4F)ccc3O[C@@H]2[C@@H](CO)O1)NC1CCCCC1 | nt | i | nt | nt | nt | nt | nt | nt | nt | nt | nt | nt
C[C@H](CO)N1C[C@H](C)[C@H](CN(C)S(=O)(=O)c2cn(C)cn2)OCCCC[C@H](C)Oc2ccc(NC(=O)Nc3ccc4c(c3)OCO4)cc2C1=O | nt | i | nt | nt | nt | nt | nt | nt | nt | nt | nt | nt
Cc1ccc(NC(=O)c2ccc3c(=O)n4c(nc3c2)CCC4)cc1F | i | 67 | 53 | nt | i | nt | i | ? | i | i | i | i
Cc1ccnc(NC(=O)CCCc2ccccc2)c1 | i | 65 | nt | i | i | i | i | i | i | i | i | i
CCNC(=O)C[C@H]1CC[C@@H]2[C@@H](COc3ccc(NC(=O)Cc4cccs4)cc3C(=O)N2C)O1 | nt | i | nt | nt | nt | nt | nt | nt | nt | nt | nt | nt
COc1cccc(OCc2cc(C(=O)N(C)C3CCCCC3)no2)c1 | nt | 80 | i | nt | i | nt | i | i | i | i | i | i
O=C(N/N=C/c1cccs1)c1cccc2cc[nH]c12 | i | 57 | i | i | i | i | i | i | i | i | i | i
COc1cc(C)ccc1OCc1cc(C(=O)N2CCN(C3CCCCC3)CC2)no1 | i | 61 | i | i | i | i | i | i | i | i | i | i
CCN(C(=O)c1cccs1)c1nnc(-c2ccncc2)s1 | i | 58 | i | i | i | i | i | i | i | i | i | i
CCn1cnc2cc(NCc3ccc(OC)cc3)ccc21 | i | 56 | nt | i | i | ? | i | ? | i | i | i | i
CC(C)CC#Cc1ccc2c(c1)O[C@@H](CN(C)C(=O)C1CCCCC1)[C@@H](C)CN([C@@H](C)CO)S2(=O)=O | nt | i | nt | nt | nt | nt | nt | nt | nt | nt | nt | nt
Nc1cc2c(cc1Cl)-c1ccccc1C2 | i | 108 | i | nt | i | nt | i | i | i | i | i | i
SMILES | MITF act | esBAF inh | Wnt bcat act | HSF1 inhib | SMARCA2 act | HSF1 activator | Ring1 derepress | esBAF Fgf4 qPCR | Bmi1 derepress | A549 cytotox | HepG2 cytotox SP | HEK293 tox SP
C[C@@H]1CN([C@H](C)CO)C(=O)c2cc(NS(=O)(=O)c3ccc(Cl)cc3)ccc2O[C@H]1CN(C)Cc1ccc(-c2ccccc2)cc1 | nt | i | nt | nt | nt | nt | nt | nt | nt | nt | nt | nt
Cc1ccc(-c2nc3ccccc3[nH]2)cn1 | i | 63 | i | i | i | i | i | i | i | i | i | i
CN(C)c1ccc(-c2csc(C(O)c3ccc(F)cc3)n2)cc1 (stereo unspecified) | nt | 82 | i | nt | i | nt | i | i | i | i | i | i
C=CCNc1nc2cc(-c3ccccc3OC)sc2c(=O)n1C | nt | 59 | i | nt | i | nt | i | i | i | i | i | i
COc1ccc(CCNC(=O)CN(c2ccccc2OC)S(C)(=O)=O)cc1OC | i | i | i | i | i | i | nt | nt | nt | nt | nt | nt
O=C(NN=C1CCCC1)c1cccs1 | i | nt | nt | i | i | i | nt | nt | nt | nt | nt | nt
NC(=S)Nc1cccc(Cl)c1 | i | i | i | i | i | i | nt | nt | nt | nt | nt | nt
CCOC(=O)N1CCN(C(=O)c2ccc3c(c2)sc2nc(-c4ccc(OC)cc4)cn23)CC1 | i | i | nt | nt | i | nt | nt | nt | nt | nt | nt | nt
Cn1c(-c2ncc(F)cc2F)cc2onc(-c3c(F)cccc3Cl)c2c1=O | 87 | 91 | 40 | nt | i | nt | i | ? | i | i | i | i
Cc1ccc(S(=O)(=O)N[C@H]2C=C[C@H](CC(=O)N3CCC(Cc4ccccc4)CC3)O[C@@H]2CO)cc1 | nt | i | nt | nt | nt | nt | nt | nt | nt | nt | nt | nt
Cc1ccc(Nc2nc(NCCCN3CCOCC3)nc(N)c2[N+](=O)[O-])cc1C | i | nt | i | i | i | i | nt | nt | nt | nt | nt | nt
CC(C)NC(=O)Nc1cccc2c1O[C@H](CN(C)C(=O)Nc1ccccc1)[C@H](C)CN([C@H](C)CO)C2=O | nt | i | nt | nt | nt | nt | nt | nt | nt | nt | nt | nt
CCCc1nc2c3ccccc3ccn2c1Cc1ccc(C)cc1 | nt | 101 | i | nt | i | nt | i | i | i | i | -56 | i
CCc1nnc(NC(=O)c2ccc3c(=O)n4c(nc3c2)CCC4)s1 | nt | 59 | i | nt | i | nt | i | i | i | i | i | i
Cc1ccc(NC(=O)Nc2cccc(C)n2)c(C)c1 | i | 56 | 39 | i | i | i | i | i | i | i | i | i
O=C(N/N=C/c1ccc(Cl)cc1)Nc1ccccc1 | 95 | 59 | i | i | i | i | i | i | i | i | i | i
COc1ccccc1C=Cc1ccnc2ccccc12 | i | 82 | i | nt | i | nt | i | 0.49 | 11 | i | i | i
CN(C)c1ccc(/C=N/N(CCO)C2=NS(=O)(=O)c3ccccc32)cc1 | i | nt | i | i | i | i | nt | nt | nt | nt | nt | nt
COc1ccc(-c2csc(C(O)c3ccc(F)cc3)n2)cc1 (stereo unspecified) | nt | 60 | i | nt | i | nt | i | i | i | i | i | i
